Only some compounds are listed: those with a hit (about 18% of all), similar ones and a draw of the others.
TDP1 block: inhibitors of human tyrosyl-DNA phosphodiesterase TDP1; Q9NUW8; recombinant TDP1, AlphaScreen DNA substrate cleavage; Potency, µM (series often up to 130 µM), for inactives: at the top dose activity change, negative = inhibition, hits mostly inhibitors; actives 0.28% (n = 350,000); AID 485290; further: nearly all actives have a fitted effect of over 40% in size
Target sequence (Q9NUW8 whole entry, looked up): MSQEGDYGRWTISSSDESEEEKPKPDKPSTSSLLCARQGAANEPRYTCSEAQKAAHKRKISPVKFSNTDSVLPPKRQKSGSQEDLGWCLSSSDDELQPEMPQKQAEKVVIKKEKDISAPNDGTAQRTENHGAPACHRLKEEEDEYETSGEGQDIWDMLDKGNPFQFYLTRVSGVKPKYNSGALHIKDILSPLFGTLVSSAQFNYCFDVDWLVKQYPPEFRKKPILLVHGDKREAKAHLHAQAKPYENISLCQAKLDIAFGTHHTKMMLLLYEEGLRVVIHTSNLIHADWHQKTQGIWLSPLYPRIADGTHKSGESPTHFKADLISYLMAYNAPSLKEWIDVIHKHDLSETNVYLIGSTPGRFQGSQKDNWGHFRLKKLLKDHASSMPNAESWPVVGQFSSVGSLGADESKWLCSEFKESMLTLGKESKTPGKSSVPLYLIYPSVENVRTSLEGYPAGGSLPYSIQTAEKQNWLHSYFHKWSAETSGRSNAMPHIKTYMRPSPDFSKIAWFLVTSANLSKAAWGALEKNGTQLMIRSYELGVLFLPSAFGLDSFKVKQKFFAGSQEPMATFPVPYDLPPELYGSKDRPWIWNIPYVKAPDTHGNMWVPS
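Compounds were preincubated with Tdp1 (1 nM final) for 15 min at room temperature before substrate (15 nM final) started a 5 min reaction; beads (10 ug/ml final) were then added for 10 min before AlphaScreen detection.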
DT40 TDP1 no CPT: qHTS for Inhibitors of human tyrosyl-DNA phosphodiesterase 1 (TDP1): qHTS in cells in absence of CPT; DT40 Tdp1-/- hTDP1 cells, no CPT, ATP luminescence, 48 h; Potency, µM (top dose mostly 46.2 µM), without a hit: at the highest dose activity change, negative = growth inhibition, actives largely listed as inhibitors; actives 15% (n = 420,000); AID 686978, 2013; further: nearly all actives have a fitted effect of over 55% in size
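Luminescent ATP content (CellTiter-Glo) served as the growth readout. Knockout chicken DT40 cells expressing human TDP1 were exposed to compounds without camptothecin for a minimum 48 hr at 37 °C.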
KAT2A inh: GCN5L2 (KAT2A) acetyltransferase inhibition; Q92830; GCN5L2 HAT assay, ThioGlo1 CoA-SH fluorescence; Potency, µM (highest dose often 58.9 µM), for the others: top-dose activity change, negative = inhibition, hits mostly inhibitors; actives 0.21% (n = 390,000); AID 504327
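GCN5L2 (20 nM) in 50mM HEPES pH 7.5, 0.1mM EDTA, 0.01% Tween-20 preincubated 15 min with compounds at room temperature. Reaction started with H3(1-25) 75uM, acetyl-CoA 70uM, ThioGlo1 50uM; CoA-thiol fluorescence (Ex340/Em540) read at 0 and 20 min.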
PLK1 PBD block: PLK1 (human) polo-box domain binding inhibition; Plk1 PBD binding of FITC phosphopeptide, fluorescence polarization; Potency, µM, without a hit: max response, negative = inhibition, hits mostly inhibitors; AID 720504; actives 2.8% (n = 360,000); further: series mostly up to about 57 µM; nearly all actives have a fitted effect of over 65% in size
TDP1 cell CPT: DT40-hTDP1 cell growth loss with CPT | chicken DT40 Tdp1-/-;hTDP1 cells + 20 nM CPT, ATP luminescence, 48 h | Potency, µM (top dose mostly 46.2 µM), inactives show at the highest dose activity change, negative = growth inhibition, actives largely listed as inhibitors | actives 12% (n = 420,000) | AID 686979; further: nearly all actives have a fitted effect of over 55% in size
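Cell growth measured by CellTiter-Glo luminescence after a minimum 48 h, 37 C compound exposure with 20 nM CPT in Tdp1-knockout DT40 cells stably expressing hTDP1, seeded 400/well; qHTS titration format.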
VDR inh: vitamin D3 receptor (human) inhibition; Potency, µM, for inactives: max response, negative = inhibition, most hits filed as inhibitors; actives 0.93% (n = 400,000); VDR-SRC2-3 peptide fluorescence polarization, 2 h; AID 504847; P11473
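The screen uses fluorescence polarization to detect compounds that interfere with recruitment of the SRC2-3 coactivator peptide to VDR; plates are read after 2 h at room temperature.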
* marks the source's active call; other numbers are inactive results; ? = inconclusive; . = no result given; [ ] = another dose, or the depositor's remark. The call rests on the fitted dose curve; in most records, active means well fitted curve in the direction sought with a large enough effect; inconclusive means small, poorly fitted or top-dose-only effect, or another doubt; inactive means no such curve, though single readings can be large; an effect the other way counts as inactive or inconclusive. On the % scale 0 is the no-effect control and ±100 the full control effect; potency means the concentration at half of the fitted maximal effect.

SMILES	TDP1 block	DT40 TDP1 no CPT	KAT2A inh	PLK1 PBD block	TDP1 cell CPT	VDR inh
Cn1c2nc3ccccc3c-2nc2ccccc21	.	8.2µM*	.	-6.8%	18.4µM*	.
COc1cccc(N2CCN(C(=O)c3cccn4c(=O)c5c(C)c(C)sc5nc34)CC2)c1	3.7%	?	0.9%	-14.6%	-19.8%	1.4%
O=C(NC12CC3CC(CC(C3)C1)C2)c1cc2nc(-c3ccco3)cc(C(F)(F)F)n2n1	0.0%	25.9µM*	-8.6%	-5.6%	20.6µM*	-2.9%
COc1ccc(-c2cc(C)no2)cc1S(=O)(=O)Nc1ccccc1	4.3%	9.2µM*	-7.2%	-11.9%	25.9µM*	-12.4%
Cn1c(N)c(C(=O)CSc2nnc(NC3CCCCC3)s2)c(=O)n(C)c1=O	-20.9%	?	-6.8%	-16.3%	?	-4.7%
COc1ccc(C(=O)C[n+]2cc(Br)cc(Br)c2)cc1	.	2.8%	.	.	-5.2%	.
Brc1ccc(CNc2cc3c(cc2Br)OCCO3)cc1	10.3%	?	6.1%	-3.5%	5.2%	-11.1%
Cc1cc(C)n(C(N)=NC(=O)c2ccccc2)n1	.	0.2%	.	-6.7%	5.6%	.
COc1ccc(-c2cnc(C)o2)cc1S(=O)(=O)Nc1ccc(F)cc1F	3.8%	-21.9%	19.8%	.	1.1%	2.9%
CCCOc1ccc(CNC(=O)c2oc3ccc4c(c3c2C)C(=O)CC(C)(CC)O4)cc1 (stereo unspecified)	-7.6%	16.4µM*	-6.2%	.	16.4µM*	4.5%
CCCCCn1c(C(C)NC(=O)c2ccccc2)nc2ccccc21 (stereo unspecified)	0.0%	-33.1%	-8.3%	.	?	-12.9%
CC(C)NC(=O)[C@H]1N2C(=O)c3ccccc3C2SC1(C)C (stereo partly specified)	.	-2.1%	-6.0%	-4.4%	10.3%	-8.4%
O=C(c1cc(COc2ccc(F)cc2Cl)on1)N1CCN(C2CCCCC2)C(=O)C1	1.1%	7.31µM*	-3.9%	3.3%	10.3µM*	-9.2%
CCC(CC)C(=O)c1c[nH]c(C(=O)NCCc2ccccn2)c1	-14.2%	?	-10.8%	26.7µM*	?	7.6%
CCCN1CNc2c(c(=O)[nH]c(=S)n2CCc2ccccc2Cl)C1	1.5%	11.2µM*	.	.	?	-21.4%
C[C@@H](C(=O)Nc1ccc2ccccc2c1)[C@H]1C[C@]1(C)[C@H](NP(=O)(c1ccccc1)c1ccccc1)c1ccccc1	6.6%	.	-7.0%	.	.	.
COc1ccc2nc(C)cc(N3CCN(c4ccccc4)CC3)c2c1	12.9%	18.4µM*	-3.6%	2.5%	20.6µM*	4.8%
COc1ccccc1CNC(=O)C(Cc1c[nH]c2ccccc12)NC(=O)OCc1ccccc1 (stereo unspecified)	4.2%	18.4µM*	-12.0%	-2.2%	?	3.2%
CC(=O)Nc1ccc(S(=O)(=O)Nc2ccc3c(c2)OCCO3)cc1	1.2%	7.31µM*	-0.4%	-3.7%	?	10.6%
CN(CC(=O)Nc1cccc(F)c1)C(=O)CN1C(=O)NC2(CCCCC2)C1=O	.	20.6µM*	-20.8%	-0.5%	?	4.0%
COc1ccc(N2CCN(CCCNC(=O)CCC(=O)N3CCOc4ccc(Cl)cc43)CC2)cc1	9.2%	?	-6.0%	-9.8%	?	-10.2%
COC(=O)C1=C(C)N(C)C(=O)/C1=C\c1ccco1	1.0%	-19.6%	-3.8%	-3.0%	-0.1%	-15.7%
Cc1cccc(N2CCN(S(=O)(=O)c3nnc(NC(=O)c4ccc(Cl)cc4)s3)CC2)c1	3.9%	?	0.1%	.	?	-0.2%
CCC(=O)Nc1cccc(C(=O)c2ccc(C)c(C)c2)c1	5.5%	20.6µM*	-11.8%	-10.8%	-29.4%	12.6%
CCn1cc(/C=C(\NC(=O)c2ccc(OC)c(OC)c2)C(=O)N2CCN(C)CC2)c2ccccc21	6.3%	7.9%	-8.9%	26.7µM*	?	?
SMILES	TDP1 block	DT40 TDP1 no CPT	KAT2A inh	PLK1 PBD block	TDP1 cell CPT	VDR inh
COc1ccc(-n2nc3c(N4CCC(C(=O)NCc5ccco5)CC4)nnc(C)c3c2C)cc1	-12.8%	?	0.3%	-2.1%	?	-10.4%
CCCCCCc1ccc(OC(=O)c2ccncc2)cc1	.	-22.9%	1.8%	-10.0%	-19.1%	6.8%
COc1ccc(C(=O)N/N=C/c2sc3ccccc3c2O)cc1	10.6%	3.66µM*	-12.3%	57.9%	2.59µM*	-19.5%
C=CCN1[C@@H](Cc2ccccc2)COCCS1(=O)=O	.	-24.1%	.	1.5%	-19.5%	-5.4%
NS(=O)(=O)c1ccc(Nc2nc3ccccc3nc2NS(=O)(=O)c2cccc([N+](=O)[O-])c2)cc1	6.1%	10.8%	-27.9%	?	21.0%	?
CCCCCCCCN1C(=O)[C@H](CC(=O)NCCCCc2ccccc2)C[C@@]2(C(=O)OCC)CCCC=C12	.	?	.	-5.3%	?	.
CCN(CC)C(=O)c1sc2c(c1C)c(=O)n(-c1ccc(Cl)c(Cl)c1)c(=O)n2Cc1cc(=O)n2ccccc2n1	-0.5%	?	-8.8%	.	-12.7%	-6.9%
Cc1cccc2c1-c1sc(C(=O)N3CCN(c4cccc(Cl)c4)CC3)cc1CO2	-8.8%	-16.2%	-6.2%	.	-14.6%	-3.2%
CCCCNC(=O)C(NC(=O)c1cccnc1)C(=O)c1ccccc1 (stereo unspecified)	.	9.8%	.	4.8%	-0.9%	.
CN(CC(=O)Nc1ccccc1Cl)CC(=O)Nc1sc2c(c1C(N)=O)CCC2	.	18.4µM*	-5.9%	?	25.9µM*	22.7%
O=C(CSc1nccn1Cc1ccc(F)cc1)Nc1nc2ccccc2s1	10.8%	23.1µM*	-16.1%	.	18.4µM*	4.3%
CCn1cc([N+](=O)[O-])c(C(=O)N2N=C(c3ccc4ccccc4c3)CC2c2cc(Br)ccc2O)n1 (stereo unspecified)	9.8%	6.51µM*	-7.0%	1.0%	?	-6.2%

Source: PubChem
